This is a sample that favours compounds with a hit; in the whole collection about 4% have one here.
tim23-1 inh: inhibits growth of tim23-1 mutant yeast; S. cerevisiae tim23-1 growth, BacTiter-Glo luminescence, 24 h; actives 1.3% (n = 330,000); inhibition, % at 20 µM;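 active = growth inhibition of the mutant yeast at or above 50%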;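 also: temperature-sensitive mutant grown at 25 °C; plate controls were DMSO-treated mutant yeast for no effect and medium wells lacking yeast for full effect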
tim10-1 inh: growth inhibitors of tim10-1 mutant yeast; actives 2.2% (n = 330,000); inhibition, % at 20 µM; AID 463190; S. cerevisiae tim10-1 ts strain growth, BacTiter-Glo, 24 h;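 active = inhibition of at least 40%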;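 also: mutant grown at 25 °C; 0% = DMSO wells with yeast and 100% = wells holding no yeast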
TIM10 inh: growth inhibitors of TIM10 yeast strain; S. cerevisiae TIM10 strain growth, BacTiter-Glo luminescence, 24 h; inhibition, % at 10 µM; actives 1.4% (n = 330,000); AID 463195;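 active = inhibition of 40% or more at the single tested concentration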;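 also: wild-type TIM10 isogenic control strain grown at permissive 25 °C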
NALP3 yeast inh: blocks the NALP3 inflammasome reconstituted in yeast; actives 0.39% (n = 330,000); inhibition, % at 10 µM; Yeast reconstituted NLRP3/ASC/caspase-1, beta-gal luminescence, 24 h; AID 2825;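 active = inhibition of 50% or more; inactive = inhibition below 50%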;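 also: plate controls were induced DMSO wells for no effect and uninduced yeast grown without galactose for full effect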
NALP1 inh: NALP1 inhibition | S. cerevisiae NALP1/ASC/caspase-1 growth, X-gal OD620, 72 h | inhibition, % at 10 µM | actives 0.61% (n = 280,000) | AID 2071; in the data active = inhibition mostly above about 24%, no sharp cut-off; inactive = mostly below about 32%
tim23-1 conf: tim23-1 yeast growth inhibition, confirmed; shares compounds with tim23-1 inh; S. cerevisiae tim23-1 growth, BacTiter-Glo luminescence, 24 h; inhibition, % at 20 µM; actives 83% (n = 4,400); AID 463218;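 active = inhibition above about 39% in either of two replicate wells at 20 µM, limit read from the data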;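 also: temperature-sensitive tim23-1 mutant grown at 25 °C; 0% = DMSO wells with yeast and 100% = medium wells without yeast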
* = called active by the depositor.

`COc1ccc(/C=C2\SC(=O)N(CCNC(=O)C3=COCCO3)C2=O)cc1` gave tim23-1 inh 3, tim10-1 inh -10, TIM10 inh -14 and NALP3 yeast inh 7.
`CCCCC(=O)NC(c1ccccc1)c1ccc2cccnc2c1O` (centres undefined) gave tim23-1 inh 66*, tim10-1 inh 11, TIM10 inh 7, NALP3 yeast inh 8, NALP1 inh -5 and tim23-1 conf 58*.
For Oc1c(C(c2ccccn2)N2CCCCC2)cc(Cl)c2cccnc12 (centres undefined) the results were tim23-1 inh 53*, tim10-1 inh 20, TIM10 inh -17, NALP3 yeast inh 19, NALP1 inh 10 and tim23-1 conf 64*.
Screening OCC1(Cc2ccc(Cl)cc2)CCN(Cc2ccc(Oc3ncccn3)cc2)CC1 returned tim23-1 inh 8, tim10-1 inh -10, TIM10 inh -6, NALP3 yeast inh 1 and NALP1 inh 2.
For COc1cccc(C(=O)Nc2cccc(-c3ccccc3)c2)c1 the results were tim23-1 inh 55*, tim10-1 inh 32, TIM10 inh 25, NALP3 yeast inh 28, NALP1 inh 2 and tim23-1 conf 49*.
Screening Cc1ccc2[nH]c3c(c2c1)CN(C(=O)CN1CCN(c2cccc(C)c2C)CC1)CC3 returned tim23-1 inh 60*, tim10-1 inh 11, TIM10 inh 29, NALP3 yeast inh 10, NALP1 inh 16 and tim23-1 conf 39.
For COc1cccc(-c2sc3ccccc3c2-c2ccc(OCCN3CCCCC3)cc2)c1 the results were tim23-1 inh 70*, tim10-1 inh -31, TIM10 inh 7, NALP3 yeast inh 41 and tim23-1 conf -12.
Screening O=C(OCC(=O)N1c2ccccc2Sc2ccccc21)c1ccc[n+]([O-])c1 returned tim23-1 inh 7, tim10-1 inh 2, TIM10 inh -6, NALP3 yeast inh -12 and NALP1 inh -18.
For Cc1[nH]c2ccccc2c1C(c1ccccn1)N1CCCC1 (centres undefined) the results were tim23-1 inh 4, tim10-1 inh -1, TIM10 inh 5, NALP3 yeast inh 9 and NALP1 inh -16.
For CCOC(=O)Nc1ccc2c(c1)Nc1ccccc1S2 the results were tim23-1 inh 62*, tim10-1 inh 33, TIM10 inh 36, NALP3 yeast inh 1, NALP1 inh 9 and tim23-1 conf 52*.
`COC(=O)c1ccsc1NC(=O)CSc1nnnn1Cc1ccccc1` gave tim23-1 inh 51*, tim10-1 inh 35, TIM10 inh 11, NALP3 yeast inh 21, NALP1 inh 0 and tim23-1 conf 38.
`O=C(COC(=O)CSc1ccc([N+](=O)[O-])cc1)NCCCc1ccccc1` gave tim23-1 inh 23, tim10-1 inh 20, TIM10 inh 16, NALP3 yeast inh 7 and NALP1 inh 30.
Screening Nc1ccc(-c2ncc(-c3ccccc3)o2)cc1 returned tim23-1 inh 51*, tim10-1 inh 25, TIM10 inh 15, NALP3 yeast inh 25, NALP1 inh 24 and tim23-1 conf 39.
COc1ccc(C(C(=O)NC(C)(C)C)N(C[C@H]2CC[C@@H]([C@@H]3CC[C@H](CO)O3)O2)C(=O)c2ccccc2)cc1 (some centres undefined) was read as tim23-1 inh 25, tim10-1 inh 14 and TIM10 inh -7.
For CCc1ccc2c(c1)/C(=C/C(=O)c1cccs1)C(=O)N2 the results were tim23-1 inh 54*, tim10-1 inh 2, TIM10 inh 33, NALP3 yeast inh 35, NALP1 inh -8 and tim23-1 conf -101.
Screening CCc1cc2cccc(C)c2nc1SCC(=O)N1CCN(C(=O)c2ccco2)CC1 returned tim23-1 inh 57*, tim10-1 inh 30, TIM10 inh 5, NALP3 yeast inh 18, NALP1 inh 14 and tim23-1 conf 38*.
`CCc1ccc(N(CC(=O)NCC2CCCO2)C(=O)CCC(=O)Nc2nccs2)cc1` (centres undefined) gave tim23-1 inh -1, tim10-1 inh -5, TIM10 inh -3, NALP3 yeast inh -3 and NALP1 inh 11.
Nc1nonc1C(=O)N/N=C/c1cc(Br)ccc1O was read as tim23-1 inh 52*, tim10-1 inh -3, TIM10 inh 14, NALP3 yeast inh 47, NALP1 inh -7 and tim23-1 conf 56*.
Screening CC(C)NOC(=O)c1ccc(Cl)cc1 returned tim23-1 inh 6, tim10-1 inh 10, TIM10 inh -10, NALP3 yeast inh 18 and NALP1 inh 8.
